Source: a collection of fitness landscapes (doi:10.1016/j.celrep.2020.107928)
In all, about 81,000 sequences were measured (“one-hybrid fitness for binding NBS DNA”: median about -0.1, highest 2% from about 0.36 on). Only a selection was taken, and the highest values are over-represented in it overall.

B1: Caulobacter ParB omega fusion; a variant is named by its letters at X, in order, B8GW30 (parent)
chain: MESVVVGEPGMSEGRRGLGRGLSALLGEVDAAPAQAPGEQLGGSREAPIEILQRNPDQPRRTFREEDLEDLSNSIREKGVLQPILVRPSPDTAGEYQIVAGERAWRAAQRAGLKTVPIMVRELDDLAVLEIGIIENVQRADLNVLEEALSYKVLMEKFERTQENIAQTIGKSXSHVANXMRLLXLPDEVQSYLVSGELTAXHARAIAAAADPVALAKQIIEGGLSVRETEALARKAPNLSAGKSKGGRPPRVKDTDTQALESDLSSVLGLDVSIDHRGSTGTLTITYATLEQLDDLCNRLTRGI

Variants of: B1
Assay: one-hybrid fitness for binding NBS DNA (the Noc-binding site; scaled: cognate 1, non-cognate 0); higher = stronger binding
Settings: with NBS DNA site
How it was run: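 The reporter was HIS3, with the binding site 19 bp from the promoter, in E. coli USO used for bacterial one-hybrid selection of Caulobacter ParB libraries with four specificity codons randomised. Growth was on M9 lacking histidine, with 0.1 mM IPTG and 5 mM 3-AT, for 48 hours at 37°C. Illumina sequencing covered plasmids before and after selection; three replicate libraries were pooled and variants with under 10 reads dropped. A fitness score is the log change in variant-to-wild-type read ratio, rescaled to the cognate and non-cognate references.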

| Variant | one-hybrid fitness for binding NBS DNA |
| --- | --- |
| SLHR | ≤ 0.2 |
| ENTM | ≤ 0.2 |
| LGQD | ≤ 0.2 |
| KSNT | ≤ 0.2 |
| PNLF | ≤ 0.2 |
| YVMG | ≤ 0.2 |
| DWYR | ≤ 0.2 |
| LYTY | ≤ 0.2 |
| QAAG | ≤ 0.2 |
| APTR | ≤ 0.2 |
| RCHH | 0.219 |
| PNAR | ≤ 0.2 |
| IYLD | ≤ 0.2 |
| QRCN | 0.397 |
| QCCC | ≤ 0.2 |
| QCCN | ≤ 0.2 |
| QRCE | 0.223 |
| QRCH | 0.52 |
| QRCM | 0.397 |
| QRCC | 0.389 |
| QSCC | ≤ 0.2 |
| QRCF | 0.275 |
| QRCG | 0.343 |
| QSCM | ≤ 0.2 |

| Variant | one-hybrid fitness for binding NBS DNA |
| --- | --- |
| QCCM | ≤ 0.2 |
| LFGC | ≤ 0.2 |
| DFND | ≤ 0.2 |
| HHDK | ≤ 0.2 |
| NKRM | ≤ 0.2 |
| EPHG | ≤ 0.2 |
| TMRV | ≤ 0.2 |
| KINT | ≤ 0.2 |
| AVTK | ≤ 0.2 |
| QSFM | ≤ 0.2 |
| YMRR | ≤ 0.2 |
| QGHN | ≤ 0.2 |
| AHIF | ≤ 0.2 |
| DQPR | ≤ 0.2 |
| VTFK | ≤ 0.2 |
| PKYY | ≤ 0.2 |
| QRCS | 0.693 |
| QRCQ | 0.382 |
| QRCD | 0.237 |
| QRCP | 0.249 |
| QSCQ | ≤ 0.2 |
| ALAT | ≤ 0.2 |
| THPT | ≤ 0.2 |
| QPKI | ≤ 0.2 |

| Variant | one-hybrid fitness for binding NBS DNA |
| --- | --- |
| QSKI | 0.314 |
| QTVI | ≤ 0.2 |
| QCKI | 0.405 |
| QRVI | ≤ 0.2 |
| QTKI | 0.468 |
| QRPI | ≤ 0.2 |
| QTFI | ≤ 0.2 |
| QRKI | 0.52 |
| KYRQ | ≤ 0.2 |
| YRRY | ≤ 0.2 |
| PRVL | ≤ 0.2 |
| QQIK | ≤ 0.2 |
| NLQI | ≤ 0.2 |
| TNPS | ≤ 0.2 |
| EPGN | ≤ 0.2 |
| FANT | ≤ 0.2 |
| SSVH | ≤ 0.2 |
| PPVW | ≤ 0.2 |
| SDIF | ≤ 0.2 |
| IYDC | ≤ 0.2 |
| RRET | 0.698 |
| RRWT | 0.824 |
| RRGK | 0.215 |
| RRHG | 0.362 |

| Variant | one-hybrid fitness for binding NBS DNA |
| --- | --- |
| RRHT | 0.755 |
| RCET | ≤ 0.2 |
| RRGY | 0.36 |
| RRGT | 0.732 |
| RRWM | 0.23 |
| RRHM | 0.294 |
| RPET | ≤ 0.2 |
| DEAY | ≤ 0.2 |
| MGSC | ≤ 0.2 |
| KCYS | ≤ 0.2 |
| CWHL | ≤ 0.2 |
| DVFL | ≤ 0.2 |
| TRWG | ≤ 0.2 |
| YWSC | ≤ 0.2 |
| RRRT | 0.786 |
| RFLT | ≤ 0.2 |
| DRRT | ≤ 0.2 |
| RRQT | 0.752 |
| RRQQ | 0.268 |
| RRYT | 0.769 |
| RRLM | 0.228 |
| RRQM | 0.273 |
| RGRT | ≤ 0.2 |
| RRLT | 0.761 |

| Variant | one-hybrid fitness for binding NBS DNA |
| --- | --- |
| TAWR | ≤ 0.2 |
| RMPQ | ≤ 0.2 |
| CKWG | ≤ 0.2 |
| MIPG | ≤ 0.2 |
| HFNT | ≤ 0.2 |
| GLSP | ≤ 0.2 |
| RRST | 0.776 |
| RPDT | ≤ 0.2 |
| RRNT | 0.785 |
| RRSC | 0.291 |
| RACT | 0.334 |
| RRNQ | 0.313 |
| RRCT | 0.77 |
| RRSQ | 0.284 |
| RRDT | 0.755 |
| RFCT | ≤ 0.2 |
| RRNK | 0.274 |
| KAAL | ≤ 0.2 |
| VLTL | ≤ 0.2 |
| LFQI | ≤ 0.2 |
| MRVN | ≤ 0.2 |
| PPII | ≤ 0.2 |
| YTPG | ≤ 0.2 |
| RTNS | 0.534 |

| Variant | one-hybrid fitness for binding NBS DNA |
| --- | --- |
| RTLD | ≤ 0.2 |
| RTHD | ≤ 0.2 |
| RTND | ≤ 0.2 |
| RTSD | ≤ 0.2 |
| RTSS | 0.475 |
| RTSN | ≤ 0.2 |
| RTHS | 0.54 |
| RTDS | 0.219 |
| RTHH | 0.262 |
| RTLS | 0.381 |
| RTLN | ≤ 0.2 |
| HINT | ≤ 0.2 |
| HQTT | ≤ 0.2 |
| ITQC | ≤ 0.2 |
| IHSS | ≤ 0.2 |
| SNIS | ≤ 0.2 |
| KRCM | ≤ 0.2 |
| FKNS | ≤ 0.2 |
| RTYS | 0.491 |
| RTWS | 0.349 |
| RTYH | ≤ 0.2 |
| RTDH | ≤ 0.2 |
| RTRP | ≤ 0.2 |
| RTRN | 0.277 |

| Variant | one-hybrid fitness for binding NBS DNA |
| --- | --- |
| RTRS | 0.651 |
| RTIS | 0.34 |
| RTRH | 0.536 |
| IPNR | ≤ 0.2 |
| PSAG | ≤ 0.2 |
| DNSY | ≤ 0.2 |
| AIGW | ≤ 0.2 |
| RVNP | ≤ 0.2 |
| RVND | ≤ 0.2 |
| RVDT | ≤ 0.2 |
| RVDR | 0.213 |
| RVNR | 0.55 |
| RVNT | 0.576 |
| RVNN | ≤ 0.2 |
| RVDS | ≤ 0.2 |
| RVNS | 0.521 |
| WHSS | ≤ 0.2 |
| TLQF | ≤ 0.2 |
| SSCT | ≤ 0.2 |
| WSSA | ≤ 0.2 |
| LTMS | ≤ 0.2 |
| PEYD | ≤ 0.2 |
| YDIF | ≤ 0.2 |
| YRPY | ≤ 0.2 |

| Variant | one-hybrid fitness for binding NBS DNA |
| --- | --- |
| RMVC | ≤ 0.2 |
| RKKC | 0.391 |
| RKPC | ≤ 0.2 |
| RMYC | ≤ 0.2 |
| RKVC | ≤ 0.2 |
| RCKC | 0.37 |
| RLKC | 0.335 |
| RPKC | ≤ 0.2 |
| RSYC | ≤ 0.2 |
| RSKC | 0.382 |
| RMKC | 0.4 |
| RSVC | ≤ 0.2 |
| CIWR | ≤ 0.2 |
| TVCY | ≤ 0.2 |
| CPRV | ≤ 0.2 |
| GSGL | ≤ 0.2 |
| NLCF | ≤ 0.2 |
| RRSD | ≤ 0.2 |
| RRSN | 0.356 |
| RRSP | ≤ 0.2 |
| RCSH | 0.203 |
| RRSS | 0.643 |
| RRSH | 0.439 |
| APVD | ≤ 0.2 |

| Variant | one-hybrid fitness for binding NBS DNA |
| --- | --- |
| VPVL | ≤ 0.2 |
| EKCM | ≤ 0.2 |
| GETM | ≤ 0.2 |
| NDTS | ≤ 0.2 |
| HEHG | ≤ 0.2 |
| WING | ≤ 0.2 |
| QRWD | ≤ 0.2 |
| QMWR | 0.403 |
| QTWC | ≤ 0.2 |
| QRWR | 0.796 |
| QIWR | 0.304 |
| QMWD | ≤ 0.2 |
| QLWR | 0.319 |
| QTWR | 0.529 |
| QSWR | 0.365 |
| QTWK | ≤ 0.2 |
| QMWS | 0.261 |
| RLIM | ≤ 0.2 |
| HKDT | ≤ 0.2 |
| CTPT | ≤ 0.2 |
| QQGL | ≤ 0.2 |
| TSVS | ≤ 0.2 |
| LDTG | ≤ 0.2 |
| DILR | ≤ 0.2 |

| Variant | one-hybrid fitness for binding NBS DNA |
| --- | --- |
| RKCV | ≤ 0.2 |
| QAWY | ≤ 0.2 |
| QKWF | ≤ 0.2 |
| QKWD | 0.405 |
| QAWR | 0.348 |
| QCWR | 0.49 |
| QPWR | ≤ 0.2 |
| QKWR | 0.462 |
| QKWM | ≤ 0.2 |
| QKWY | ≤ 0.2 |
| QKWS | 0.33 |
| RLLS | 0.266 |
| SITS | ≤ 0.2 |
| LTLV | ≤ 0.2 |
| SPPA | ≤ 0.2 |
| RPRH | ≤ 0.2 |
| RRRE | 0.219 |
| RRYH | 0.436 |
| RRPH | 0.294 |
| RSRH | 0.335 |
| RRRL | 0.25 |
| RREH | 0.296 |
| RCRH | 0.46 |
| RRRH | 0.808 |

| Variant | one-hybrid fitness for binding NBS DNA |
| --- | --- |
| SHTT | ≤ 0.2 |
| VASP | ≤ 0.2 |
| SECF | ≤ 0.2 |
| NISL | ≤ 0.2 |
| QYRC | 0.38 |
| QYKC | 0.371 |
| QYDC | ≤ 0.2 |
| QYNC | ≤ 0.2 |
| QYYC | ≤ 0.2 |
| QYVC | ≤ 0.2 |
| MESV | ≤ 0.2 |
| SGNS | ≤ 0.2 |
| GITD | ≤ 0.2 |
| RVSA | ≤ 0.2 |
| RMCL | ≤ 0.2 |
| RLCT | 0.396 |
| RLGC | ≤ 0.2 |
| RMCT | 0.366 |
| RLLT | 0.337 |
| RLPT | ≤ 0.2 |
| RLCH | ≤ 0.2 |
| RLGM | ≤ 0.2 |
| RLCP | ≤ 0.2 |
| RLYT | 0.391 |

| Variant | one-hybrid fitness for binding NBS DNA |
| --- | --- |
| RMCF | ≤ 0.2 |
| RLGT | 0.389 |
| APPM | ≤ 0.2 |
| YKNV | ≤ 0.2 |
| MWIF | ≤ 0.2 |
| QMEK | ≤ 0.2 |
| LNIR | ≤ 0.2 |
| FVCG | ≤ 0.2 |
| LKHR | ≤ 0.2 |
| RTCK | ≤ 0.2 |
| RLSP | ≤ 0.2 |
| RLHY | ≤ 0.2 |
| RTCC | ≤ 0.2 |
| RLHN | ≤ 0.2 |
| RTCT | 0.531 |
| RLSH | ≤ 0.2 |
| RLWT | 0.23 |
| RLIT | 0.23 |
| RLST | 0.46 |
| RLHT | 0.437 |
| RLRT | 0.657 |
| FWLT | ≤ 0.2 |
| PFLT | ≤ 0.2 |
| THKK | ≤ 0.2 |

| Variant | one-hybrid fitness for binding NBS DNA |
| --- | --- |
| QSNE | ≤ 0.2 |
| SMHG | ≤ 0.2 |
| TFYD | ≤ 0.2 |
| RPCT | ≤ 0.2 |
| RLKP | ≤ 0.2 |
| RLQT | 0.462 |
| RLQN | ≤ 0.2 |
| RLQD | ≤ 0.2 |
| RLDT | ≤ 0.2 |
| RLNH | 0.201 |
| RLNT | 0.528 |
| RSCT | 0.281 |
| RLVT | 0.236 |
| RCCT | 0.39 |
| RLKT | 0.644 |
| KERP | ≤ 0.2 |
| SPFL | ≤ 0.2 |
| PQIR | ≤ 0.2 |
